Measured values published in PubChem BioAssay (NCATS).
Results filed as inconclusive are left out. The source made the active and inactive calls. Unless noted, the call rests on the fitted dose curve; in most records, active means well fitted curve in the direction sought with a large enough effect; inconclusive means small, poorly fitted or top-dose-only effect, or another doubt; inactive means no such curve, though single readings can be large; an effect the other way counts as inactive or inconclusive.

What was measured:
[1] = molecular target: Cytochrome P450 3A4 (Homo sapiens) (UniProt P08684); experiment: qHTS Assay for Activators of Cytochrome P450 3A4 (AID 885); further: nearly all actives have a fitted effect of over 65% in size
Sequence of Cytochrome P450 3A4 (Homo sapiens) (P08684 whole entry, looked up): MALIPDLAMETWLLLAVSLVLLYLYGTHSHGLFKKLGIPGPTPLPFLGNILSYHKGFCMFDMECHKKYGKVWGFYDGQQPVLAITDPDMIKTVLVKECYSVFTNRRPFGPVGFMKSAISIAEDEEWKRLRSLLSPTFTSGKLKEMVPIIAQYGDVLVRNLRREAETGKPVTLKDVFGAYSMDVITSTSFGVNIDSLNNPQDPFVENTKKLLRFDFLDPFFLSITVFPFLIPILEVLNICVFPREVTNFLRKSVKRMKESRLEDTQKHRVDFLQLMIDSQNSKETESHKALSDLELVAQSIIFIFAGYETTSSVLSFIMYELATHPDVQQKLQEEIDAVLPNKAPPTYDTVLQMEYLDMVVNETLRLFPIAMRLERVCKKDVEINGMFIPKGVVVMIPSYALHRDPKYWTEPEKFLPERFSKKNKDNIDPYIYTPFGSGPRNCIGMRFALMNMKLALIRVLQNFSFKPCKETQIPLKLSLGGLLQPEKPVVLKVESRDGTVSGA
Summary of the method: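 Luminescent readout of luciferin formed from 25 uM Luciferin-PPXE (KM level) by 20 nM CYP3A4 in 200 mM KPO4, with 60 min NADPH-driven reaction at room temperature after 10 min compound exposure. Ketoconazole (57 uM) defined 100% inhibition.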

[2] = qHTS Assay for Lipid Storage Modulators (AID 1519; calls by dose curve; on activity change, negative = inhibition: on the % scale 0 is the no-effect control and ±100 the full control effect); conditions: Drosophila S3 cells, BODIPY lipid droplet/cell ratio, laser cytometry, cells loaded with oleic acid
Summary of the method: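 Cells seeded at 5,000 per well were treated with compounds over a concentration series and loaded with oleic acid (400 uM, as added). Lipid droplet fluorescence (488 nm excitation, 500-530 nm channel) was read by laser-scanning cytometry and normalized to 20 uM Triacsin C.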

[3] = molecular target: Ubiquitin carboxyl-terminal hydrolase 1 (Homo sapiens) (UniProt O94782); experiment: Inhibitors of USP1/UAF1: Pilot qHTS (AID 504865);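 further: rhodamine fluorescence freed from ubiquitin-rhodamine substrate followed over time; top concentration of the series differs between compounds; on the % scale 0 is the no-effect control and ±100 the full control effect; nearly all actives have a fitted effect of over 35% in size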
Sequence of Ubiquitin carboxyl-terminal hydrolase 1 (Homo sapiens) (O94782 whole entry, looked up): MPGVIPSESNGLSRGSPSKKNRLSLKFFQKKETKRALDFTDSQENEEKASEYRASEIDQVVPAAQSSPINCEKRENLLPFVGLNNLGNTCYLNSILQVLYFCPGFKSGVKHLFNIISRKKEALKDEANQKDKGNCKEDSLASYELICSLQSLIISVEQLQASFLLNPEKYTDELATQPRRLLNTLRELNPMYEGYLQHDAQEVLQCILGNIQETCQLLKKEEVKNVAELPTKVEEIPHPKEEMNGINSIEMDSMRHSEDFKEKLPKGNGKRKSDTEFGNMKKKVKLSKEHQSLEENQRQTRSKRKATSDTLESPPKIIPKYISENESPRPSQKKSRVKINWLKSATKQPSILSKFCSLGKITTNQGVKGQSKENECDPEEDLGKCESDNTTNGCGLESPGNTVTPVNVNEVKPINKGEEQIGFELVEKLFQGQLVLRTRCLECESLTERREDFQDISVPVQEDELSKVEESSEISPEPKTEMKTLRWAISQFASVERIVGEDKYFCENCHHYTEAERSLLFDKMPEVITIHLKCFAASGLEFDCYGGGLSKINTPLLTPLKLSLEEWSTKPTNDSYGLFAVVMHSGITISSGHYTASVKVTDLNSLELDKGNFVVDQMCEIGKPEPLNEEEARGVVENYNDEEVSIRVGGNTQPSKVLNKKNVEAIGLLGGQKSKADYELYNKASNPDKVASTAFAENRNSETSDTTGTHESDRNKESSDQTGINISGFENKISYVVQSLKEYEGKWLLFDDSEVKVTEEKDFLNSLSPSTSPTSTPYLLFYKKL
Summary of the method: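 1nM USP1/UAF1 + cpd, 15 min RT; start w/ Ub-Rho 150nM final; kinetic FL 480/540 nm, 6 reads q60 s. Buffer 50mM HEPES pH 7.8, 0.5mM EDTA, 1mM TCEP, 0.01% Tween-20, 0.1 mg/ml BSA.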

[4] = molecular target: DNA dC->dU-editing enzyme APOBEC-3G (Homo sapiens) (UniProt Q9HC16); experiment: qHTS for inhibitors of Vif-A3G interactions: Validation (AID 588379); further: 0% is about no effect
Sequence of DNA dC->dU-editing enzyme APOBEC-3G (Homo sapiens) (Q9HC16 whole entry, looked up): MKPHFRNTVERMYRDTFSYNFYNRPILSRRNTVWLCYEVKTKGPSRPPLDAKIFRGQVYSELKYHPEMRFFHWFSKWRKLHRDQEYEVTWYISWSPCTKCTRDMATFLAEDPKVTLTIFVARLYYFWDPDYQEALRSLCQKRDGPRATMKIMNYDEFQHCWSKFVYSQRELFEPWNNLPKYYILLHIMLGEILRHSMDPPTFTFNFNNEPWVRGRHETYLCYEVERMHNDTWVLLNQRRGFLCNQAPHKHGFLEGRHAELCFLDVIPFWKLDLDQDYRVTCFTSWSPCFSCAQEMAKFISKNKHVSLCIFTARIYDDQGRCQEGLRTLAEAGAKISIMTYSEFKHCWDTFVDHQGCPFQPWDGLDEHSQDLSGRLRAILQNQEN
Summary of the method: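 Yellow fluorescence (Ex 488, Em 500-530) of Vif-coexpressing HeLa A3G-eYFP cells, scanned by Acumen cytometer, reports blocked A3G degradation. Cells plated at 700/well overnight at 37 deg C before compound addition, then a further overnight compound incubation at 37 deg C.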

[5] = molecular target: Cytochrome P450 3A4 (Homo sapiens) (UniProt P08684); experiment: qHTS Assay for Inhibitors and Substrates of Cytochrome P450 3A4 (AID 884); further: nearly all actives have a fitted effect of over 50% in size; further: potency means the concentration at half of the fitted maximal effect; on activity change, negative = inhibition: on the % scale 0 is the no-effect control and ±100 the full control effect
Summary of the method: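 Luminescent readout of luciferin produced by CYP3A4 (20 nM) dealkylation of Luciferin-PPXE, 25 uM (its KM). NADPH-driven reaction ran 60 min at RT after 10 min compound preincubation; data scaled to 57 uM ketoconazole as 100% inhibition.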

[6] = Confirmation and Secondary Assay for Modulators of Hemoglobin Beta Chain Splicing at IVS2 654 locus (AID 910);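 further: per-well total GFP intensity by laser scanning cytometry after 2-day treatment; % of control where 0% means no effect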
Summary of the method: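 HeLa cells stably carrying EGFP interrupted by mutant beta-globin IVS2-654 intron (CMV-driven) were treated with compound for 2 days at 37C; corrected splicing was scored as total peak GFP intensity per well (488 nm excitation, 500-520 nm emission).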

[7] = Confirmation and Secondary Assay for Modulators of Hemoglobin Beta Chain Splicing at IVS2 705 locus (AID 930);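 further: HeLa cells stably expressing the EGFP-705 splicing reporter; % of control where 0% means no effect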
Summary of the method: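 Restored EGFP fluorescence after 2-day compound exposure reports splicing correction in IVS2-705 EGFP reporter HeLa cells; positive control was 500 nM splice-blocking PNA oligo. Signal measured as well total peak GFP intensity (488 nm excitation).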

[8] = qHTS assay for small molecule antagonists of peroxisome proliferator-activated receptor delta signaling (AID 588535); conditions: HEK293T PPARd-UAS-bla, beta-lactamase FRET ratio, 18 h; 460 nm channel;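 further: cells co-treated with a PPAR-delta agonist as stimulator during compound exposure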
Summary of the method: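 Compounds tested in titration on PPAR-delta-UAS-bla HEK293T cells grown in charcoal/dextran-stripped serum (2%); beta-lactamase activity read via CCF4 emission at 460 and 530 nm.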

[9] = qHTS assay for small molecule activators of the p53 signaling pathway (AID 651743; active means well fitted activation curve with a large enough effect in the signal ratio, not every such curve was filed as active; the % refers to the signal ratio; further: potency means the concentration at half of the fitted maximal effect); conditions: HCT-116 p53RE-bla, beta-lactamase FRET ratio, 16 h; activation: stronger effect = higher value
Summary of the method: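 Here HCT-116 cells with an integrated p53-responsive beta-lactamase gene were incubated with compounds (16 hours, 37 C) after a 5-hour plating period; beta-lactamase activity was detected as fluorescence intensity via B/G FRET substrate.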

[10] = molecular target: Peroxisome proliferator-activated receptor alpha (Homo sapiens) (UniProt Q07869); experiment: qHTS assay for small molecule agonists of the peroxisome proliferator-activated receptor alpha (PPARalpha) signaling pathway (AID 651778); conditions: PathHunter PPARalpha complementation, chemiluminescence, 6 h; stronger effect = higher value; further: % of control where 0% means no effect
Sequence of Peroxisome proliferator-activated receptor alpha (Homo sapiens) (Q07869 whole entry, looked up): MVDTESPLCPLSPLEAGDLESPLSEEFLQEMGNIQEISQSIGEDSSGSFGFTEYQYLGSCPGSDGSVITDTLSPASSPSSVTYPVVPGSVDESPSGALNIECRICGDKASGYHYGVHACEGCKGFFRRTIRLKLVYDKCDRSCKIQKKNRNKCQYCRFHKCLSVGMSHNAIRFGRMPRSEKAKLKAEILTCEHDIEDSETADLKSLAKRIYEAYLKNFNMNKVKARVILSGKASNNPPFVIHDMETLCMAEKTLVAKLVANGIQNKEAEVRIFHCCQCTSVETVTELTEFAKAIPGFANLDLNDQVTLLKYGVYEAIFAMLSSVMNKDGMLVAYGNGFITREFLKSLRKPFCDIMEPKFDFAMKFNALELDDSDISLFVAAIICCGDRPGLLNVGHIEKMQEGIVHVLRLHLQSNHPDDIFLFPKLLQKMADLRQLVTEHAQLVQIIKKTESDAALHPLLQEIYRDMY
Summary of the method: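 Cells plated at 2,000/well and held overnight at 37 C, 5% CO2, then compound added by pin tool for 6 hr; after PathHunter detection reagent and 60 min at room temperature, chemiluminescence from enzyme complementation was read.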

[11] = qHTS assay for cell viability of HEK293 cells (AID 743288); conditions: ATP luminescence (CellTiter-Glo), 18 h; max response: stronger effect = lower value; further: potency means the concentration at half of the fitted maximal effect; nearly all actives have a fitted effect of over 50% in size
Summary of the method: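 ATP luminescence (CellTiter-Glo) reports metabolically competent cell number after parental HEK293 cells, 2,000/well, were treated with DMSO-dissolved compounds for 18 h at 37 C; reagent incubation 30 min, room temperature.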

[12] = molecular target: Nuclear receptor subfamily 1 group I member 2 (Rattus norvegicus) (UniProt Q9R1A7); experiment: qHTS assay for small molecule activators of the rat pregnane X receptor (rPXR) signaling pathway (AID 651751; call rule not given here; further: 0% is about no effect); conditions: rPXR reporter cells, luciferase (One-Glo), 24 h
Sequence of Nuclear receptor subfamily 1 group I member 2 (Rattus norvegicus) (Q9R1A7 whole entry, looked up): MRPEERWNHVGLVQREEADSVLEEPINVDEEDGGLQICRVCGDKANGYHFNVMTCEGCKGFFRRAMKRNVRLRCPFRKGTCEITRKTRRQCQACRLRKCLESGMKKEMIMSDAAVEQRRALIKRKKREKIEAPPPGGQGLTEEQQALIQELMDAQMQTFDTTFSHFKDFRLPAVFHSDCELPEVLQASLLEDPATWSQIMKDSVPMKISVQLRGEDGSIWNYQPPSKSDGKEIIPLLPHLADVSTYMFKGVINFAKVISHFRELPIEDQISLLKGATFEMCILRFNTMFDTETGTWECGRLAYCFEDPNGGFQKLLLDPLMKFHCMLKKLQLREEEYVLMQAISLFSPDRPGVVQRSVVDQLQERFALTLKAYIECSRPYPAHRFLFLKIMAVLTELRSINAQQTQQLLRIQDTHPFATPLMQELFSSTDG

[13] = measured here: cell count channel max response
[14] = measured here: lipid channel max response

Compound: CCN1C[C@@]2(COC(=O)c3ccccc3N3C(=O)CC(C)C3=O)CC[C@H](OC)[C@]34C5C[C@@H]6[C@@H](OC)C[C@@](O)(C5[C@H]6OC)[C@@](O)(C13)[C@@H](OC)C24 (stereo partly drawn)
- Potency [1]: inactive
- activity change, negative = inhibition ([2]; at 57.5 µM (top of the series)): 4.09% (inactive)
- max response [2, 13]: 6.93%
- max response [2, 14]: 19.9%
- Potency [3]: inactive
- outcome [4]: inactive

Compound: CN1C2CC(OC(=O)C(CO)c3ccccc3)C[C@@H]1[C@H]1OC21 (stereo partly drawn)
- activity change, negative = inhibition ([2]; at 57.5 µM (top of the series)): 7.13% (inactive)
- max response [2, 13]: 12.9%
- max response [2, 14]: 25.6%
- Potency [3]: inactive

Compound: COc1cc2c(c(OC)c1OC)-c1ccc(OC)c(=O)cc1[C@H](NC(C)=O)CC2
- activity change, negative = inhibition ([2]; at 25.7 µM (top of the series)): -7.92% (inactive)
- max response [2, 13]: -13.6%
- max response [2, 14]: -22.5%
- Potency [3]: inactive

Compound: C[C@]12CCC3C(CC[C@H]4C[C@@H](O)CC[C@]34C)[C@@H]1CCC2=O (stereo partly drawn)
- Potency [1]: inactive
- activity change, negative = inhibition ([2]; at 57.5 µM (top of the series)): 0.0615% (inactive)
- max response [2, 13]: -8.24%
- max response [2, 14]: -8.16%
- Potency [3]: inactive
- outcome [4]: inactive

Compound: C[C@@H]1O[C@H](O[C@@H]2C=C3CC[C@H]4[C@@H](CC[C@]5(C)[C@@H](c6ccc(=O)oc6)CC[C@]45O)[C@@]3(C)CC2)[C@@H](O)[C@H](O)[C@@H]1O
- activity change, negative = inhibition ([2]; at 25.7 µM (top of the series)): -8.45% (inactive)
- max response [2, 13]: -11.6%
- max response [2, 14]: -25.4%
- Potency [3]: inactive

Compound: c1cncc([C@H]2CCCCN2)c1
- Potency [5]: inactive
- activity change, negative = inhibition ([2]; at 57.5 µM (top of the series)): 0.698% (inactive)
- max response [2, 13]: 18.4%
- max response [2, 14]: 19.6%
- outcome [4]: inactive

Compound: CC(C)(C)[C@]1(O)C[C@@H]2OC(=O)C[C@@]23C(=O)O[C@@H]2OC(=O)[C@H](O)[C@]213
- activity change, negative = inhibition ([2]; at 57.5 µM (top of the series)): 3.73% (inactive)
- max response [2, 13]: 5.67%
- max response [2, 14]: 8.55%
- Potency [3]: inactive
- outcome [4]: inactive

Compound: CNc1ccc(C(=O)CC(O)CCC(C)C2OC(=O)CC(O)CC(=O)CC(O)CC(O)CC(O)CC(O)CC3(O)CC(O)C(C(=O)OC)C(CC(O[C@@H]4OC(C)C(O)C(N)C4O)/C=C/C=C/C=C/C=C/C=C/C=C/C=C/C2C)O3)cc1 (stereo partly drawn)
- Potency [5]: inactive
- Potency [6]: inactive
- Potency [7]: inactive
- activity change, negative = inhibition ([2]; at 57.5 µM (top of the series)): 9.29% (inactive)
- max response [2, 13]: 14.1%
- max response [2, 14]: 27.6%

Compound: O=C1C(Cl)=C(Cl)C(=O)C(Cl)=C1Cl
- Potency [5]: 2 µM (active)
- Potency [1]: inactive
- Potency [6]: inactive
- Potency [7]: inactive
- activity change, negative = inhibition ([2]; at 57.5 µM (top of the series)): -9.83% (inactive)
- max response [2, 13]: -3.14%
- max response [2, 14]: -11.5%
- max response [8]: -78.9%
- Potency [9]: 25.1 µM (active)
- max response [10]: -6.11% (inactive)
- Potency [11]: 39.8 µM (active)
- max response [12]: -2.19% (inactive)

Compound: O=C1C=C2C=C[C@H]3C[C@@]2(O1)[C@H]1CCCCN31
- activity change, negative = inhibition ([2]; at 25.7 µM (top of the series)): -1.11% (inactive)
- max response [2, 13]: -16.7%
- max response [2, 14]: -17.3%
- Potency [3]: inactive

Compound: C[C@@]12CC[C@H]3[C@@H](CC[C@]4(O)C[C@H](O)CC[C@@]34C=O)[C@]1(O)CC[C@@H]2C1=CC(=O)OC1
- activity change, negative = inhibition ([2]; at 25.7 µM (top of the series)): -0.542% (inactive)
- max response [2, 13]: 6.59%
- max response [2, 14]: 6.37%
- Potency [3]: inactive

Compound: C[C@]1(C(=O)O)CCC[C@]2(C)c3cc(O)ccc3CC[C@@H]12
- Potency [5]: inactive
- activity change, negative = inhibition ([2]; at 57.5 µM (top of the series)): -6.36% (inactive)
- max response [2, 13]: -21.1%
- max response [2, 14]: -24.8%
- Potency [3]: inactive
- outcome [4]: inactive

Compound: C[N+]1=Cc2cc3c(cc2CC1)OCO3
- Potency [5]: inactive
- activity change, negative = inhibition ([2]; at 57.5 µM (top of the series)): 4.74% (inactive)
- max response [2, 13]: 15.4%
- max response [2, 14]: 22.1%
- outcome [4]: inactive

Compound: CC([C@H](O)c1ccccc1)N(C)C (stereo partly drawn)
- Potency [5]: inactive
- Potency [6]: inactive
- Potency [7]: inactive
- activity change, negative = inhibition ([2]; at 57.5 µM (top of the series)): 4.16% (inactive)
- max response [2, 13]: 14.6%
- max response [2, 14]: 17.5%
- Potency [3]: inactive
